Assay results taken from PubChem BioAssay AID493175 (National Center for Advancing Translational Sciences (NCATS), 2011).
Records with an inconclusive call do not appear. Values without a mark were called inactive. Calls follow the shape of the dose curve; as a rule, active = well fitted curve in the direction sought with a large enough effect; inconclusive = small, poorly fitted or top-dose-only effect, or another doubt; inactive = no such curve, though single readings can be large or run the other way.

The molecules below were run against Luciferin 4-monooxygenase (Photinus pyralis) (UniProt P08659) (assay: miR-21 counterscreen using purified firefly luciferase). Conditions: purified P. pyralis luciferase, luminescence; series mostly up to 57.5 µM; activity change, negative = inhibition: at the top concentration.
From the text: MLPCN Grant: 1 R21 NS059478-01 Assay Provider: Qihong Huang, The Wistar Institute NCGC Assay Overview: MicroRNAs (miRNAs) are endogenously encoded small (~20-25 nucleotides), nonprotein-coding RNAs that are involved in post-transcriptional repression of target messenger RNAs (mRNAs) (Le and Hannon, 2004). Estimated to be involved in the regulation of 30% of all protein-coding mRNAs (Filipowicz et al., 2008), miRNAs play a significant role in many biological processes including cellular differentiation and tissue development (Ghildiyal and Zamore, 2009). […] Compounds active in the miR-21 FLuc assay were clustered using Leadscope and active chemical series were prioritized based on chemical properties, potential for medicinal chemistry optimization, and SAR. Within each chemical series, representative compounds were re-acquired to test for activity in a secondary assay based on the quality of their CRC, efficacy, and potency. This secondary assay to determine if compounds active in the miR-21 FLuc assay were just luciferase inhibitors. Compounds found active in both the miR-21 FLuc and purified FLuc assays are considered as false positives. Keywords: NIH Roadmap, MLPCN, MLSMR, qHTS, miR-21, firefly luciferase, FLuc, miRNA.
NCGC Assay Protocol Summary: Reagents: 50mM Tris acetate, pH 7.5; 10mM Mg acetate; 10uM D-luciferin (Sigma #L9504); 10uM ATP; 0.01% Tween-20; 0.05% BSA; 10nM P. pyralis luciferase (Sigma #L9506) Control compounds used were two known firefly luciferase inhibitors (compounds (2) and (5) in Auld et al., 2010), and DMSO. Assay Summary: Three microliters containing firefly luciferase substrates in buffer (final concentrations: 50mM Tris acetate, pH 7.5, 10mM Mg acetate, 0.01% Tween-20, 0.05% BSA, 10uM D-luciferin, and 10uM ATP) are dispensed into each well of a Greiner white, solid-bottom 1536-well format plate using a flying reagent dispenser (FRD). These assay plates were then treated with 23nL of compound or DMSO using a Kalypsys pin tool, which allows for delivery of a 6-point interplate titration of each compound to the assay plate (quantitative HTS), with a final compound concentrations ranging from approximately 60 µM to 7pM. One microliter of firefly luciferase in […] Tris-acetate buffer was then delivered by FRD to each well for a final enzyme concentration of 10nM. Luciferase activity was then measured using a ViewLux CCD imager (PerkinElmer), with an average exposure time of 2-30 seconds (2X binning, medium/high gain).

Sequence of Luciferin 4-monooxygenase (Photinus pyralis) (P08659 whole entry, looked up): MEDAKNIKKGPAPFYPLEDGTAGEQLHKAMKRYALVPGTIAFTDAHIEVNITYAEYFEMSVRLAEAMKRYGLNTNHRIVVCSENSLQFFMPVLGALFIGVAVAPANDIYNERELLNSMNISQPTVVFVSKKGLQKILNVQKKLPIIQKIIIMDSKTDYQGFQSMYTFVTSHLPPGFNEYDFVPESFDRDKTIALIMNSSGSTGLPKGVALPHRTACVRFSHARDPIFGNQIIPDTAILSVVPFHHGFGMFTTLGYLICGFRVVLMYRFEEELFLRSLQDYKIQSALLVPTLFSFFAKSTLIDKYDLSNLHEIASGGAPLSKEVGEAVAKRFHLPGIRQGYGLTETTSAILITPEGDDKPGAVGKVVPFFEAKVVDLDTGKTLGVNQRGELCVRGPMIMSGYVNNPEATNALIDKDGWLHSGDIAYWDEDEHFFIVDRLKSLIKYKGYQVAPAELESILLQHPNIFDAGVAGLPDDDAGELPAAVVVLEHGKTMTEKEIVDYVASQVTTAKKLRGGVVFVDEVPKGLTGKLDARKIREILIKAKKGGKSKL

First: CN(C)c1ccc(CNc2nc(-c3ccco3)nn2S(C)(=O)=O)cc1
Second: Cc1ccc(-c2nc(NCc3ccco3)n(S(C)(=O)=O)n2)cc1
The “activity change, negative = inhibition” value of the first is higher: 1.82% for the first, 0.606% for the second.

First: CSc1nsc(SCC(=O)Nc2ccc(F)cc2F)n1
Second: COc1ccc(NC(=O)CSc2nc(SC)ns2)c(OC)c1
The “activity change, negative = inhibition” value of the first is lower: -4.78% for the first, -4.09% for the second.

Going from `Cc1cccc(-c2nnc(SCC(=O)Nc3ccc(C)c(C)c3)o2)c1` to `O=C(CSc1nnc(-c2ccc(Cl)cc2)o1)Nc1ccc(F)cc1`, the “activity change, negative = inhibition” value falls from 4.4% to -3.58%.

Going from `C/C(=N\NC(=O)c1ccncc1)c1ccc(NC(=O)c2ccc(Cl)cc2)cc1` to `Cc1ccc(C(=O)Nc2ccc3c(c2)N(C)C(=O)c2ccccc2S3)cc1F`, the “activity change, negative = inhibition” value rises from -10.4% to 1.83%.

Going from `CCS(=O)(=O)c1oc(-c2ccc(F)cc2)nc1S(=O)(=O)c1ccccc1` to `CS(=O)(=O)n1nc(-c2ccc(Cl)cc2)nc1SCc1ccccc1`, the “activity change, negative = inhibition” value falls from 0.873% to -8.68%.

Compared with `COc1cc(Cl)c(C)cc1Nc1c2c(nc3ccccc13)CCC2`, `COc1ccccc1NC(=O)c1sc2nc3c(cc2c1N)CN(Cc1ccccc1)CC3` is lower in “activity change, negative = inhibition” value: 2.63% for the first, -1.23% for the second.

Compared with `COc1ccc(-c2nnc(SCC(=O)Nc3cccc(F)c3)s2)cc1`, `Cc1cccc(-c2nsc(SCC(=O)Nc3ccc4c(c3)OCO4)n2)c1` is lower in “activity change, negative = inhibition” value: -12.9% for the first, -20.1% for the second.

Compared with `O=C(CSc1nnc(-c2ccccn2)o1)Nc1cccc(Cl)c1`, `Cc1cccc(OCc2nnc(SCC(=O)Nc3ccc(N4CCOCC4)cc3)o2)c1` is higher in “activity change, negative = inhibition” value: -13.8% for the first, 0.777% for the second.

Going from `Cc1nnc(SCc2nc(N)nc(Nc3ccccc3)n2)s1` to `Cc1ccc(Nc2ncnc(N)n2)cc1C`, the “activity change, negative = inhibition” value rises from -25.9% to -17.6%.

Compared with `CCS(=O)(=O)c1ncc(Cl)c(C(=O)N2CCN(c3cccc(Cl)c3)CC2)n1`, `CS(=O)(=O)c1ncc(Cl)c(C(=O)Nc2ccc3ccccc3c2)n1` is higher in “activity change, negative = inhibition” value: -13.3% for the first, -2.43% for the second.

Compared with `COc1cccc(C(=O)Nc2ccc3nc(N4CCN(c5ncccn5)CC4)cc(C)c3c2)c1OC`, `Cc1cc(Nc2cccc(C(F)(F)F)c2)nc2ccc(NC(=O)c3cccnc3)cc12` is higher in “activity change, negative = inhibition” value: -18.1% for the first, 1.05% for the second.

Going from `Nc1c(-c2nc(-c3ccccc3Cl)no2)nnn1-c1ccccc1F` to `Cc1cccc(-n2nnc(-c3nc(-c4cccs4)no3)c2N)c1C`, the “activity change, negative = inhibition” value rises from -14.3% to 2.43%.

Compared with `Cc1ccccc1OCCn1cnc2c(N)ncnc21`, `CC(=O)c1cnc2nc(SCc3ccccc3)nn2c1C` is lower in “activity change, negative = inhibition” value: -2.86% for the first, -17.2% for the second.

Going from `Nc1c(C(=O)Nc2ccccc2Br)sc2nc(-c3cccs3)ccc12` to `NC(=O)c1ccccc1NC(=O)c1ccc(-c2ccc(Br)cc2)o1`, the “activity change, negative = inhibition” value rises from -19% to 0.577%.

First: Cc1ccc(C)c(Nc2nc3nonc3nc2Nc2cccc(C)c2C)c1
Second: Cc1ccc(CNc2nc3nc(C)c(Cl)c(C)n3n2)cc1
The “activity change, negative = inhibition” value of the first is lower: -10.5% for the first, -5.45% for the second.

Going from `Cc1cccc(N2CCN(c3ncnc4onc(C)c34)CC2C)c1` (stereo not given) to `COc1cccc(-n2nnc(-c3nc(-c4cccs4)no3)c2N)c1`, the “activity change, negative = inhibition” value falls from -2.15% to -9.44%.

Compared with `Cc1ccc(NC(=O)Cn2nnc(-c3nc(-c4ccc(Cl)cc4)no3)c2N)cc1C`, `Cc1c(-c2nsc(NC(=O)c3cccs3)n2)nnn1-c1ccc(Cl)cc1` is lower in “activity change, negative = inhibition” value: 1.35% for the first, -6.95% for the second.

Compared with `COc1ccccc1Nc1nn2c(=O)c3ccc(C(=O)NCCc4ccccc4)cc3nc2s1`, `COc1ccc(OCC(=O)Nc2cc(-c3nc4ccccc4s3)ccc2C)cc1` is lower in “activity change, negative = inhibition” value: -1.8% for the first, -18.9% for the second.

Going from `CCc1ccc2oc(C(=O)Nc3nonc3CC)c(C)c2c1` to `COCC(=O)Nc1c(C(=O)Nc2ccc3c(c2)OCCO3)oc2ccccc12`, the “activity change, negative = inhibition” value falls from -14.6% to -14.9%.

First: COc1nc(Nc2cccc(C(F)(F)F)c2)nc(OC)n1
Second: COc1ccc(CCNc2ncnc3c2cnn3-c2cc(Cl)ccc2C)cc1
The “activity change, negative = inhibition” value of the first is lower: -6.49% for the first, 1.58% for the second.
